We go through 36 compounds from PubChem BioAssay (NCATS).

Inconclusive results are not listed. Entries that show only a call come without a potency. A number with no mark means an inactive call. Active and inactive are the calls of the source. Calls come from the whole dose curve; as a rule, active = well fitted curve in the direction sought with a large enough effect; inconclusive = small, poorly fitted or top-dose-only effect, or another doubt; inactive = no such curve, though single readings can be large; an effect the other way counts as inactive or inconclusive.

Sequence of Phospholipid hydroperoxide glutathione peroxidase GPX4 (Homo sapiens) (P36969 whole entry, looked up): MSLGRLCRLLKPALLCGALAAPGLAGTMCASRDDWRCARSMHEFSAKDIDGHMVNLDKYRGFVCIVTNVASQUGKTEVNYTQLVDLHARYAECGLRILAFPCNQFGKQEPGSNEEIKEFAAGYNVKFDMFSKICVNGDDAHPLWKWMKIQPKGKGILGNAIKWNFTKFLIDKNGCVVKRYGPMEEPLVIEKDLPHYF
Sequence of Glutathione peroxidase 1 (Homo sapiens) (P07203 whole entry, looked up): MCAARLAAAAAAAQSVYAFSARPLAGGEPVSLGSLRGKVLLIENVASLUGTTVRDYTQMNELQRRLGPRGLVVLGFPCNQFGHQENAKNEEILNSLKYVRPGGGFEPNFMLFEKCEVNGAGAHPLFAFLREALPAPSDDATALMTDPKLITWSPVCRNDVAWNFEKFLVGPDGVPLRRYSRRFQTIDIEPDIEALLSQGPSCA
Sequence of Metallo-beta-lactamase type 2 (Klebsiella pneumoniae) (C7C422 whole entry, looked up): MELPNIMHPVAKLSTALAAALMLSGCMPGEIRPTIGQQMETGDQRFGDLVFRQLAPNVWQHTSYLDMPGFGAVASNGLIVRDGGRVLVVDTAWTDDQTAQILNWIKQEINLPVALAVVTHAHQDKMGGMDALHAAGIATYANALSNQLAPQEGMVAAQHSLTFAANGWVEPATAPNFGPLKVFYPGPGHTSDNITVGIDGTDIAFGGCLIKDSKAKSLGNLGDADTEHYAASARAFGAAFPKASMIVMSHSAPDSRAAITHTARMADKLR

In one assay the target is Metallo-beta-lactamase type 2 (Klebsiella pneumoniae) (UniProt C7C422). Nature of the assay: qHTS to identify inhibitors of the New Delhi Metallo-beta-lactamase (NDM): assay validation screen against the NCATS LOPAC Collection (AID 1794843).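 Note: nitrocefin turnover by NDM-1 measured as 485 nm absorbance at plateau.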 The following applies: NDM-1 enzyme, nitrocefin hydrolysis, absorbance 485 nm; series mostly up to 38.4 µM; activity change, negative = inhibition: at the top concentration. The gist of the method:
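Enzyme 2 nM final, 50 mM HEPES pH 7.0, 1 uM ZnSO4, 0.01% Tween20; cpds in DMSO, preincub w/ enzyme; + nitrocefin (50 uM stock); A485 at plateau; no-enzyme column as blank.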
On the technique in general: qHTS replaces the single test concentration by a dilution series.
In the case of `NC(N)=NCc1cccc(I)c1`, the “activity change, negative = inhibition” value was -4.67%.
In the case of `CN=C(N)NCCC[C@H](N)C(=O)O`, the “activity change, negative = inhibition” value is -8.7%.
Consider `CCOC(=O)[C@H](CCc1ccccc1)N[C@@H](C)C(=O)N1[C@H](C(=O)O)C[C@H]2CCCC[C@@H]21`, for which the “activity change, negative = inhibition” value was -17.1%.
`CC(C)(C)NC[C@H](O)COc1nsnc1N1CCOCC1`: the “activity change, negative = inhibition” value is 2.77%.

The next assay addresses Glutathione peroxidase 1 (Homo sapiens) (UniProt P07203). Briefly: Primary qHTS Assay for Inhibitors of Recombinant Selenoprotein Glutathione Peroxidase 1 (GPX1) (AID 1845191). Note: nearly all actives have a fitted effect of over 65% in size. The following applies: recombinant GPX1, GR-coupled NADPH fluorescence, 15 min; series mostly up to 48.8 µM; activity, negative = inhibition: at the top concentration. In short, it runs like this: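 10 nM GPX1 + cpd, 30 min RT; start w/ 1 mM GSH, 0.5 mM cumene hydroperoxide, 0.5 mM NADPH, 100 nM GR, 0.01% BSA; buffer 50 mM Tris-HCl pH 7.5, 2 mM EDTA, 150 mM NaCl; Fl 340/450, 0 & 15 min.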
`CCCCCCCCCCC[C@@H](C[C@@H]1OC(=O)[C@H]1CCCCCC)OC(=O)[C@H](CC(C)C)NC=O`: the Potency result was “inactive”.
As for `Clc1cccc(C(c2ccc3nc[nH]c3c2)n2ccnc2)c1` (stereo not given), the Potency entry was “inactive”.
As to `O=S(=O)(O)c1ccc(O)cc1`, the “activity, negative = inhibition” value was -14.1%.
As to `Nc1ccc(C(=O)NCC(=O)O)cc1`, the “activity, negative = inhibition” value was 3.55%.
`NC(N)=NCc1cccc(I)c1`: the Potency entry was “inactive”.
In the case of `CCCc1ncc(C[n+]2ccccc2C)c(N)n1`, the “activity, negative = inhibition” value was -6.84%.
As to `CC(=O)Nc1ccc(OC(=O)c2ccccc2OC(C)=O)cc1`, the outcome was inactive.
In the case of `C[N+]12CCC(CC1)C(OC(=O)C(O)(c1ccccc1)c1ccccc1)C2` (stereo not given), the “activity, negative = inhibition” value is 4.57%.
For `NS(=O)(=O)c1cc2c(cc1Cl)NC(CC1CCCC1)NS2(=O)=O` (stereo not given), the “activity, negative = inhibition” value is -20.3%.
`CCCCCCCCCCCCOCCOCCOCCOCCOCCOCCOCCOCCOCCO`: the result was inactive.
As to `CN=C(N)NCCC[C@H](N)C(=O)O`, the “activity, negative = inhibition” value is -0.925%.
Take `C#C[C@]1(OC(C)=O)CC[C@H]2[C@@H]3CCC4=C/C(=N/O)CC[C@@H]4[C@H]3CC[C@@]21CC`: the result was inactive.
On to `CCc1oc2ccccc2c1C(=O)c1cc(I)c(O)c(I)c1`, for which the “activity, negative = inhibition” value was -11.1%.
As to `CC(O)Cn1cnc2c1c(=O)n(C)c(=O)n2C` (stereo not given), the outcome was inactive.
On to `O=C(Nc1cccc(C2=NCCN2)c1)Nc1cccc(C2=NCCN2)c1`, for which the “activity, negative = inhibition” value is -4.21% [at 27.7 µM].
As for `CN(C)CCC[C@@]1(c2ccc(F)cc2)OCc2cc(C#N)ccc21`, the “activity, negative = inhibition” value was 1.45%.
With `CC(=O)O[C@]1(C(C)=O)CC[C@H]2[C@@H]3C=C(C)C4=CC(=O)CC[C@]4(C)[C@H]3CC[C@@]21C`, the Potency result is “inactive”.
In the case of `CCOc1ccccc1OCCN[C@H](C)Cc1ccc(OC)c(S(N)(=O)=O)c1`, the Potency entry was “inactive”.
`CCOc1ccc(NC(C)=O)cc1`: the result was inactive.
In the case of `CCCCC(CC)COC(=O)c1ccc(N(C)C)cc1` (stereo not given), the outcome was inactive.
In the case of `CN(Cc1ccc(C(C)(C)C)cc1)Cc1cccc2ccccc12`, the result was inactive.
With `N#C/C(=C1\SCC(c2ccccc2Cl)S1)n1ccnc1` (stereo not given), the outcome was inactive.
Regarding `Cc1cc(NS(=O)(=O)c2ccc(N)cc2)nc(C)n1`, the result was inactive.
Turning to `CCCN(CCC)S(=O)(=O)c1ccc(C(=O)O)cc1`, the result was inactive.
Consider `CC[N+](C)(CC)CCOC(=O)C(O)(c1ccccc1)C1CCCCC1` (stereo not given), for which the outcome was inactive.
For the compound `CCOCCn1c(N2CCCN(C)CC2)nc2ccccc21`, the “activity, negative = inhibition” value was -12.5%.
The same measure, in the same setting: as for `CCN(CC)CCOC(=O)C(Cc1cccc2ccccc12)CC1CCCO1` (stereo not given), the figure is 1.28%.
Take `CCOC(=O)[C@H](CCc1ccccc1)N[C@@H](C)C(=O)N1[C@H](C(=O)O)C[C@H]2CCCC[C@@H]21`: the Potency entry is “inactive”.
Consider `C=C[C@@]1(C)CC(=O)[C@]2(O)[C@@]3(C)[C@@H](O)CCC(C)(C)[C@@H]3[C@H](O)[C@H](OC(C)=O)[C@@]2(C)O1`, for which the result was inactive.
For the compound `CCN(CC)CCOC(=O)C1(c2ccccc2)CCCC1`, the “activity, negative = inhibition” value is -27.1%.
Turning to `CCCCN1C[C@H](O)[C@@H](O)[C@H](O)[C@H]1CO`, the “activity, negative = inhibition” value is -2.5%.
For `CCCCCCCCCCCCCC(=O)OC(C)C`, the “activity, negative = inhibition” value was 3.1%.
With `OC1C(O)C(O)C(O)C(O)C1O` (stereo not given), the “activity, negative = inhibition” value is -3.02%.
On to `CC(C)(C)NC[C@H](O)COc1nsnc1N1CCOCC1`, for which the Potency result is “inactive”.
As to `C[C@H]1O[C@@H](O[C@H]2CC[C@@]3(C)[C@H](CC[C@@H]4[C@@H]3C[C@@H](O)[C@]3(C)[C@@H](C5=CC(=O)OC5)CC[C@]43O)C2)C[C@H](O)[C@@H]1O[C@H]1C[C@H](O)[C@H](O[C@H]2C[C@H](O)[C@H](O[C@@H]3O[C@H](CO)[C@@H](O)[C@H](O)[C@H]3O)[C@@H](C)O2)[C@@H](C)O1`, the outcome was inactive.
For `CCN1CCCC(OC(=O)C(c2ccccc2)c2ccccc2)C1` (stereo not given), the outcome was inactive.

The next assay concerns the target Phospholipid hydroperoxide glutathione peroxidase GPX4 (Homo sapiens) (UniProt P36969). Nature of the assay: Primary qHTS Assay for Inhibitors of Recombinant Selenoprotein Glutathione Peroxidase 4 (GPX4) (AID 1845192). Note: nearly all actives have a fitted effect of over 65% in size. The note with it: recombinant GPX4, GR-coupled NADPH fluorescence, 15 min; series mostly up to 50 µM; activity change, negative = inhibition: at the top concentration. The gist of the method: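 NADPH consumption, followed by fluorescence at 340/450 nm between 0 and 15 min, reports GPX4 activity via coupled glutathione reductase (100 nM). Enzyme 200 nM was pre-exposed to compound 30 min; 0.5 mM cumene hydroperoxide and 1 mM GSH served as substrates.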
For the compound `NC(N)=NCc1cccc(I)c1`, the Potency entry was “inactive”.
With `CN=C(N)NCCC[C@H](N)C(=O)O`, the “activity change, negative = inhibition” value was 3.65%.
In the case of `CCOC(=O)[C@H](CCc1ccccc1)N[C@@H](C)C(=O)N1[C@H](C(=O)O)C[C@H]2CCCC[C@@H]21`, the Potency entry is “inactive”.
For the compound `OC1C(O)C(O)C(O)C(O)C1O` (stereo not given), the “activity change, negative = inhibition” value was -2.33%.
Take `CC(C)(C)NC[C@H](O)COc1nsnc1N1CCOCC1`: the Potency result was “inactive”.
